From PubChem BioAssay (NCATS)
“And” between values parts separate entries of the source, which are not always exact repeats. Equal values may be shown once. Results filed as inconclusive are left out. The source made the active and inactive calls. Unless noted, calls come from the whole dose curve; as a rule, active = well fitted curve in the direction sought with a large enough effect; inconclusive = small, poorly fitted or top-dose-only effect, or another doubt; inactive = no such curve, though single readings can be large; an effect the other way counts as inactive or inconclusive.

Assays:
[1] = Cell Viability - SH-SY5Y (AID 544); conditions: SH-SY5Y neuroblastoma cell viability; viability change, negative = cytotoxic: at 92.2 µM (top of the series);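 note: cells exposed to compound for 40 hours; 0% = DMSO alone and -100% = 100 µM tamoxifen; nearly all actives have a fitted effect of over 55% in size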
Procedure, shortened: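 Cytotoxicity measured via ATP-dependent luciferase luminescence (CellTiter-Glo) following 40 h, 37 °C exposure of 1500 SH-SY5Y cells per well. Concentration-response data were fitted with the standard Hill equation to give AC50.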

[2] = Cellular Toxicity (caspase-3) N2a (AID 665); conditions: N2a cells, luminescence, normalized: DMSO 0%, 10 µM staurosporine 100%; at 92.2 µM (top of the series);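 note: compound exposure lasted 16 h at 37 °C before readout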
Procedure, shortened: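 Caspase-3/7 activation measured as luminescence from Caspase-Glo reagent (1 h, room temperature) after 16 h compound exposure of mouse N2a cells. AC50 values from Hill-equation concentration-response, scaled between DMSO and 10 uM staurosporine.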

[3] = Cell Viability - LYMP2-005 (AID 967); note: potency is the fitted concentration of half-maximal effect
Procedure, shortened: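 qHTS viability screen in LYMP2-005 cells: 24 h at 37 C with compound, ATP luminescence via CellTiter-Glo, AC50 from Hill curves.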

[4] = Cell Viability - LYMP2-011 (AID 969);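 note: 0% = DMSO only and full inhibition = 92 µM tetraoctylammonium bromide; nearly all actives have a fitted effect of over 60% in size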
Procedure, shortened: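 Cytotoxicity qHTS with ATP content as read-out: lymphoblastoid cells (2500/well) exposed to compound for 24 h at 37 C, then luciferase luminescence measured. Concentration-response data fitted with the standard Hill equation to give AC50.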

[5] = Cell Viability - LYMP2-013 (AID 970);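 note: 0% = DMSO only and full inhibition = tetraoctylammonium bromide control; nearly all actives have a fitted effect of over 55% in size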
Procedure, shortened: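 qHTS cytotoxicity: ATP-dependent luminescence (CellTiter-Glo, 30 min room temperature) read after 24 h compound exposure at 37 C of 2500 LYMP2-013 lymphoblastoid cells per well. Concentration-response fitted with Hill equation to give AC50.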

[6] = Cell Viability - LYMP2-015 (AID 971); note: nearly all actives have a fitted effect of over 55% in size; note: potency is the fitted concentration of half-maximal effect
Procedure, shortened: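 Cytotoxicity readout: decrease in intracellular ATP (CellTiter-Glo luminescence) in 2500 LYMP2-015 lymphoblastoid cells/well after 24 h compound exposure at 37 C. Concentration-response data fitted with the standard Hill equation to give AC50.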

[7] = Cell Viability - LYMP2-023 (AID 975);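 note: cellular ATP measured by luciferase luminescence as viability proxy; plate controls were DMSO only for no effect and 92 µM tetraoctylammonium bromide control for full effect; nearly all actives have a fitted effect of over 55% in size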
Procedure, shortened: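 Intracellular ATP, read by CellTiter-Glo luminescence, reports viability after 24 hr compound exposure at 37 C. 2500 lymphoblastoid cells/well (LYMP2-023) seeded 5 hr beforehand; Hill fits give AC50; positive control tetraoctylammonium bromide.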

[8] = Cell Viability - LYMP1-002 - Assay at 40 hr (AID 994);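 note: 0% = DMSO only and full inhibition = 92 µM tetraoctylammonium bromide; nearly all actives have a fitted effect of over 60% in size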
Procedure, shortened: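 Cytotoxicity was read as loss of cellular ATP (CellTiter-Glo luminescence) after 40 hr compound exposure at 37 C of 2500 LYMP1-002 lymphoblastoid cells per well. Concentration-response data were fitted with the standard Hill equation to give AC50.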

[9] = molecular target: Bile acid receptor (Homo sapiens) (UniProt Q96RI1); assay: qHTS assay for small molecule antagonists of farnesoid X receptor signaling (AID 588526; calls by dose curve; note: % is set by controls: 0 for no effect and ±100 for the full control effect)
Chain of Bile acid receptor (Homo sapiens) (Q96RI1 whole entry, looked up): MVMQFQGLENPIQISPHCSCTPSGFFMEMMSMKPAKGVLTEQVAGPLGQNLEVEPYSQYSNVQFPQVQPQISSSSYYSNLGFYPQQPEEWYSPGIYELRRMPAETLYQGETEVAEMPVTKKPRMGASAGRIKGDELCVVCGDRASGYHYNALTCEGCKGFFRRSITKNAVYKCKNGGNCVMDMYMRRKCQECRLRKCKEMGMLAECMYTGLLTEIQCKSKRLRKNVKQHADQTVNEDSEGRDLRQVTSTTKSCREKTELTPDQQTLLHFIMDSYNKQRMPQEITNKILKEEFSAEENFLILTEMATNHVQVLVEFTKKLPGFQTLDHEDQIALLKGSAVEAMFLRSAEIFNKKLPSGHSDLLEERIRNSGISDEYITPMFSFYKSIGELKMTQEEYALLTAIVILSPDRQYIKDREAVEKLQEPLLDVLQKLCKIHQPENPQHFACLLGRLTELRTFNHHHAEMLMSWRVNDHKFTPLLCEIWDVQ
Procedure, shortened: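 Beta-lactamase reporter antagonist mode: HEK293T FXR-UAS-bla cells, titrated compound, CDCA stimulation, 16 h 37 C, CCF4 dye 2 h RT. Data normalized to CDCA 50 uM and DMSO; Hill-fit IC50.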

[10] = molecular target: Peroxisome proliferator-activated receptor gamma (Homo sapiens) (UniProt P37231); assay: qHTS assay for small molecule antagonists of peroxisome proliferator-activated receptor gamma signaling (AID 588537; active = well fitted inhibition curve with a large enough effect in the signal ratio, with a control signal flat, not every such curve was filed as active; the % refers to the signal ratio;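 note: reporter cells co-stimulated with 50 nM rosiglitazone agonist during compound treatment; % of control where 0% means no effect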)
Chain of Peroxisome proliferator-activated receptor gamma (Homo sapiens) (P37231 whole entry, looked up): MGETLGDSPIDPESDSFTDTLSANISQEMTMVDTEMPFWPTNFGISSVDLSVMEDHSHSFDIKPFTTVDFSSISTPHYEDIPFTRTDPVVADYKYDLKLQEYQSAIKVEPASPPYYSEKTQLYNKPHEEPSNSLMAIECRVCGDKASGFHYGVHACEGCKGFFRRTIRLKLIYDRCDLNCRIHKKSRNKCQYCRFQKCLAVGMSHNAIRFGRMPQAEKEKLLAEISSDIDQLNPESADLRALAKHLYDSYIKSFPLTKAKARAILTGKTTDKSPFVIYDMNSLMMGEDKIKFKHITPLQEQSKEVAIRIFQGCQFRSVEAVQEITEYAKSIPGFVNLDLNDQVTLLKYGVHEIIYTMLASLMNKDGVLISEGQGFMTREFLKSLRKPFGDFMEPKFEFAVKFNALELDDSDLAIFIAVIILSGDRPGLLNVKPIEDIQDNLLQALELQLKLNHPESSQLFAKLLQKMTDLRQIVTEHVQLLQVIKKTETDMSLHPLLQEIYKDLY
Procedure, shortened: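 Antagonist-mode β-lactamase reporter screen run as a titration series. HEK293 PPARγ-UAS-bla cells are stimulated with rosiglitazone (50 nM final) for 16 h, then CCF4 is read at 460/530 nm. Data are scaled between DMSO and rosiglitazone and fitted to the Hill equation.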

[11] = molecular target: Voltage-gated inwardly rectifying potassium channel KCNH2 (Homo sapiens) (UniProt Q12809); assay: qHTS Assay for Small Molecule Inhibitors of the Human hERG Channel Activity (AID 588834);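 note: lower thallium flux fluorescence means stronger hERG block; nearly all actives have a fitted effect of over 50% in size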; note: potency is the fitted concentration of half-maximal effect
Chain of Voltage-gated inwardly rectifying potassium channel KCNH2 (Homo sapiens) (Q12809 whole entry, looked up): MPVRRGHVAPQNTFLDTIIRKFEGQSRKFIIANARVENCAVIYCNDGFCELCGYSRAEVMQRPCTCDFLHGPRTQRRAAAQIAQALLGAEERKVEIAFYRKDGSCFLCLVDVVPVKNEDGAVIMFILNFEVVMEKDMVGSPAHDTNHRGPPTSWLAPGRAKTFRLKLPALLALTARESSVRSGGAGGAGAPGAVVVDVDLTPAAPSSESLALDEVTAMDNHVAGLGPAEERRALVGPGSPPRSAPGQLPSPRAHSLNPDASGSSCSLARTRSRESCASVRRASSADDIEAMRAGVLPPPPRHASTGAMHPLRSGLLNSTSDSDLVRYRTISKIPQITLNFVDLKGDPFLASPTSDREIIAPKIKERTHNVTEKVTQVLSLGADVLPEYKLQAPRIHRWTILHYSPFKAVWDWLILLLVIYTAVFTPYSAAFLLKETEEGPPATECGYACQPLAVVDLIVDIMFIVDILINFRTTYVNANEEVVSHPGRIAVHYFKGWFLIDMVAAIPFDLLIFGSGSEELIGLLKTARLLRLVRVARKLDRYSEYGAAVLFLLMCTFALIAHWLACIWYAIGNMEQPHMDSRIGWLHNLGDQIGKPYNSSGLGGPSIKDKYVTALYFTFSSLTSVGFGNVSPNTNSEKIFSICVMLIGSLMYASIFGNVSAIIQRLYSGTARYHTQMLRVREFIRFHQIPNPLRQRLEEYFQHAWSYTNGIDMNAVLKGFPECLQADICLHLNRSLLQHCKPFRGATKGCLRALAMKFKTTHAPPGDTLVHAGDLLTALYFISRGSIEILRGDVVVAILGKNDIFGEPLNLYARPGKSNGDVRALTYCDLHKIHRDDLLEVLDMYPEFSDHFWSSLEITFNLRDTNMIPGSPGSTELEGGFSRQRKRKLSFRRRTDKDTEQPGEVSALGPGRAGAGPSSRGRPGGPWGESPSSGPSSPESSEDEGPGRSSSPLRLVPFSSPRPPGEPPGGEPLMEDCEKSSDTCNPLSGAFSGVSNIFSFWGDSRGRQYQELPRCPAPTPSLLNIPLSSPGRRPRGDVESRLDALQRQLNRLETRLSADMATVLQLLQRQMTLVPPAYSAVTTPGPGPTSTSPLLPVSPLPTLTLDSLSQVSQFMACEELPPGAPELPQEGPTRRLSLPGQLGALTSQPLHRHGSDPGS
Procedure, shortened: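 Cells were infected with hERG-BacMam virus for 4 hrs at room temperature, grown overnight, then seeded at 2000/well. After dye loading and roughly 10 min compound treatment, thallium influx was triggered and fluorescence recorded.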

[12] = qHTS assay for small molecule agonists of the antioxidant response element (ARE) signaling pathway (AID 651741; active = well fitted activation curve with a large enough effect in the signal ratio; the % refers to the signal ratio; note: potency is the fitted concentration of half-maximal effect; for activation: % of control where 0% means no effect)
Procedure, shortened: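 Beta-lactamase reporter under ARE control in HepG2 cells, 2,000 per well, was induced by 16 h compound treatment at 37 C. Read-out was fluorescence from LiveBLAzer B/G FRET substrate after 2 h at room temperature.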

[13] = qHTS assay for small molecule activators of the nuclear factor-kappa B (NF-kB) signaling pathway (AID 651749; active = well fitted activation curve with a large enough effect in the signal ratio; the % refers to the signal ratio; note: % of control where 0% means no effect); conditions: NF-kB-bla ME-180 cells, beta-lactamase FRET ratio, 16 h; activation: stronger effect = higher value
Procedure, shortened: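 Activation measured after 16 hr compound treatment at 37C, 5% CO2, of 2,000 ME-180 cells/well stably expressing an NF-kB response element–driven beta-lactamase reporter, via FRET-disruption fluorescence.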

[14] = Cell Viability - MRC5 (AID 434; calls by dose curve;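 note: potency is the fitted concentration of half-maximal effect; cells exposed to compound for 40 hours at 37 °C; potency reflects cytotoxicity seen as loss of intracellular ATP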); conditions: MRC5 lung fibroblast viability, qHTS
Procedure, shortened: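 AC50 values come from Hill-equation fits of intracellular ATP loss, measured by CellTiter-Glo luminescence. Normal lung fibroblasts (MRC5) had 40 hr compound treatment at 37 C, normalized between DMSO and 100 uM tamoxifen.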

[15] = Cellular Toxicity (caspase-3) Hek293 (AID 664);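 note: cells exposed to compound for 16 h at 37 °C before readout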
Procedure, shortened: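 Concentration-response qHTS: caspase 3/7 activation measured by luminescent aminoluciferin substrate cleavage after 16 h compound exposure of Hek 293 cells. AC50 from Hill equation, with DMSO as basal and 100 uM tamoxifen as 100%.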

[16] = MultiTox-Fluor Cytotoxicity Assay - LYMP1-002 - Live Cells (AID 955);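 note: cells exposed to compound for 16 hours; % is set by controls: 0 for no effect and ±100 for the full control effect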
Procedure, shortened: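 After 16 h compound exposure at 37 C, live LYMP1-002 lymphoblastoid cells (2500/well) were quantified by cleavage of cell-permeant GF-AFC substrate, read at 405/510 nm after 60 min. Concentration-response fitted with Hill equation for AC50.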

[17] = molecular target: Peroxisome proliferator-activated receptor delta (Homo sapiens) (UniProt Q03181); assay: qHTS assay for small molecule agonists of peroxisome proliferator-activated receptor delta signaling (AID 588534; calls by dose curve;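 note: 0% = DMSO basal wells and 100% = positive control agonist at 10 µM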)
Chain of Peroxisome proliferator-activated receptor delta (Homo sapiens) (Q03181 whole entry, looked up): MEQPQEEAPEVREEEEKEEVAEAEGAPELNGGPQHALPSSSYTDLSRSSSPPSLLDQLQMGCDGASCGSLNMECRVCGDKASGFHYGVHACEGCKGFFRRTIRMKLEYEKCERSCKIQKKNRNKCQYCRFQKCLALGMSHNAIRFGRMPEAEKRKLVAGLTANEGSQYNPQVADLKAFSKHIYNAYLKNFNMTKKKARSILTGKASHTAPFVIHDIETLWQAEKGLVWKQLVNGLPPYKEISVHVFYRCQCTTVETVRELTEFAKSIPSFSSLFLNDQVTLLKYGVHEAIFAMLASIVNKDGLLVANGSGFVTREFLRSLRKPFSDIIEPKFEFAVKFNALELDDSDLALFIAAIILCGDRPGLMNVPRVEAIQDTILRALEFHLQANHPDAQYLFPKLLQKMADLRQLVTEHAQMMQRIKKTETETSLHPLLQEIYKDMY
Procedure, shortened: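 Agonist-mode beta-lactamase reporter readout (CCF4 dye, 2 h at RT) after 18 h at 37 °C exposure to a titration; Hill-equation fitting gave EC50 and maximal response.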

[18] = molecular target: Thyroid hormone receptor beta (Homo sapiens) (UniProt P10828); assay: qHTS assay for small molecule agonists of thyroid hormone receptor beta signaling (AID 588545; calls by dose curve)
Chain of Thyroid hormone receptor beta (Homo sapiens) (P10828 whole entry, looked up): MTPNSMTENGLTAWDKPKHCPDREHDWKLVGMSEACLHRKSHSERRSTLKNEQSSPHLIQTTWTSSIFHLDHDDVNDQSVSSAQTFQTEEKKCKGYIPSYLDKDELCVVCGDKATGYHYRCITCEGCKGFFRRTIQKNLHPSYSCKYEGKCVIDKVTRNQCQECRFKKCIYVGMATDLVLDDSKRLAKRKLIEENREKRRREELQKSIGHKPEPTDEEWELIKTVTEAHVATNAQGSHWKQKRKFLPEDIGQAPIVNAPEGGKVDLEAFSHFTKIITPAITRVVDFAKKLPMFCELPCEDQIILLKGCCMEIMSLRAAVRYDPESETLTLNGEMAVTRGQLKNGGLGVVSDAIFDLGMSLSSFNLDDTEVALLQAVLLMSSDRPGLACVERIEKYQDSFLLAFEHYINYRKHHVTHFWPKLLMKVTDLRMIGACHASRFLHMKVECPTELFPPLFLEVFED
Procedure, shortened: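 Agonist-mode beta-lactamase reporter assay, HEK 293 cells, 2% charcoal/dextran FBS; cells plated 4 hrs, compound 18 hrs at 37 C, CCF4 2 hrs RT. Normalized to 10 nM T3 (100%) and DMSO (0%); Hill fit gives EC50, efficacy.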

[19] = Cell Viability - H-4-II-E (AID 543);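 note: cells exposed to compound for 40 hours; nearly all actives have a fitted effect of over 35% in size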; note: potency is the fitted concentration of half-maximal effect
Procedure, shortened: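 CellTiter-Glo luminescence (intracellular ATP) measured after 40 h compound exposure at 37 °C in H-4-II-E rat hepatoma cells seeded at 1500/well. Values are AC50s fitted with the standard Hill equation.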

Cc1ccc2ccccc2c1
inactive: Potency [1] | caspase-3 activation [2] -4.52% | Potency [3] | Potency [4] | Potency [5] | Potency [6] | Potency [7] | Potency [8] | outcome [9] | Potency [10] | Potency [11] | Potency [12] | activation [13] -0.574%

CCCSC(=O)Cl
inactive: Potency [14] > 92 µM | Potency [1] | outcome [15] | caspase-3 activation [2] -1.31% | outcome [16] | Potency [3] | Potency [5] | Potency [6] | Potency [8] | outcome [9] | outcome [17] | outcome [18] | Potency [11] | Potency [12] | activation [13] -0.498%

CC(Cl)Cl
inactive: Potency [1] | outcome [15] | outcome [16] | Potency [3] | Potency [5] | Potency [6] | Potency [7] | outcome [9] | Potency [11] | Potency [12] | activation [13] 3.47%

O=C(Cl)/C=C/C(=O)Cl
inactive: Potency [14] > 92 µM | Potency [1] | outcome [15] | outcome [16] | Potency [4] | Potency [5] | Potency [6] | Potency [7] | Potency [8] | outcome [9] | outcome [17] | Potency [10] | outcome [18] | Potency [12] | activation [13] 2.63%

Cc1cccc([N+](=O)[O-])c1
inactive: Potency [14] > 92 µM | Potency [1] | outcome [16] | Potency [4] | Potency [5] | Potency [7] | outcome [9] | Potency [10] | Potency [12] | activation [13] -0.494% and -2.2%

c1ccc2c(c1)CCCC2
inactive: Potency [14] > 92 µM | Potency [1] | outcome [15] | outcome [16] | Potency [3] | Potency [4] | Potency [5] | Potency [6] | outcome [9] | Potency [12] | activation [13] -0.796%

S=C=Nc1cccc2ccccc12
active: Potency [12] 47.3 µM
inactive: Potency [19] | outcome [15] | Potency [3] | Potency [5] | Potency [6] | Potency [7] | Potency [8] | outcome [9] | outcome [17] | Potency [11] | activation [13] 2.04%

O=NN(c1ccccc1)c1ccccc1
inactive: Potency [19] | outcome [15] | Potency [3] | Potency [5] | Potency [6] | Potency [8] | outcome [9] | Potency [10] | Potency [11]

CCCCCCCC(=O)Cl
inactive: Potency [14] > 92 µM | Potency [19] | outcome [15] | outcome [16] | Potency [5] | Potency [6] | Potency [8] | outcome [9] | outcome [17] | Potency [11] | activation [13] -0.835%

O=[N+]([O-])c1cccc2ccccc12
inactive: Potency [14] > 92 µM | Potency [1] | outcome [15] | caspase-3 activation [2] -0.0738% | outcome [16] | Potency [3] | Potency [4] | Potency [6] | Potency [7] | Potency [8] | Potency [10] | outcome [18] | Potency [11] | activation [13] -0.404% and -0.717%

C=CCOC(=O)c1ccccc1N
inactive: Potency [14] > 92 µM | Potency [1] | outcome [15] | outcome [16] | Potency [4] | Potency [6] | Potency [8] | outcome [18] | Potency [11]

OCC(Br)CBr (configuration not stated)
inactive: Potency [1] | outcome [16] | Potency [4] | Potency [6] | Potency [8] | outcome [9] | outcome [17] | Potency [10] | Potency [11] | Potency [12]

Brc1ccc(Oc2cc(Br)c(Br)cc2Br)c(Br)c1
inactive: Potency [14] > 92 µM | Potency [19] | Potency [1] | caspase-3 activation [2] 12.3% and 4.39% | outcome [16] | Potency [3] | Potency [4] | Potency [6] | Potency [7] | Potency [8] | outcome [18] | Potency [11] | activation [13] 0.934% and 2.14% and 2.73%

C=C(C)C#N
inactive: Potency [1] | outcome [16] | Potency [5] | Potency [7] | outcome [9] | outcome [17] | outcome [18] | Potency [11]

Cc1ccc(O)c(C)c1
inactive: Potency [14] > 92 µM | Potency [19] | outcome [15] | caspase-3 activation [2] 3.54% | Potency [3] | Potency [4] | outcome [17] | Potency [10] | outcome [18] | Potency [11] | activation [13] 0.131% and -0.324% and 1.7%
active: Potency [12] 398 µM

Cc1cccc(C#N)c1
inactive: Potency [19] | caspase-3 activation [2] -2.05% | Potency [4] | Potency [7] | Potency [8] | outcome [9] | outcome [17] | outcome [18] | Potency [11] | activation [13] 0.885%

C=CC1CC=CCC1 (configuration not stated)
inactive: Potency [1] | caspase-3 activation [2] -0.281% | outcome [16] | Potency [3] | Potency [4] | Potency [5] | Potency [8] | outcome [9] | outcome [17] | Potency [10] | outcome [18] | Potency [11] | Potency [12] | activation [13] 0.91% and -0.814%

CCOP(=S)(OCC)Oc1ccc([N+](=O)[O-])cc1
inactive: Potency [19] | outcome [15] | Potency [3] | Potency [4] | Potency [5] | Potency [6] | Potency [7] | Potency [10] | Potency [12] | activation [13] -1.46% and -0.889% and 0.819%
active: Potency [11] 35.5 µM

CC(C)(OO)c1ccccc1
active: Potency [19] 25.1 µM | viability change, negative = cytotoxic [1] -82.7% | Potency [3] 39.8 µM | Potency [6] 39.8 µM
inactive: outcome [15] | caspase-3 activation [2] -2.62% | outcome [16] | Potency [8] | outcome [9] | outcome [17] | Potency [10] | Potency [12] | activation [13] -2.1% and -0.395%

Oc1ccc(Cl)cc1Cl
inactive: Potency [19] | outcome [15] | caspase-3 activation [2] -0.627% | Potency [4] | Potency [7] | outcome [9] | outcome [17] | Potency [10] | outcome [18] | Potency [11] | Potency [12]

C=CC(=C)C
inactive: Potency [1] | outcome [15] | Potency [3] | Potency [4] | Potency [5] | Potency [7] | outcome [9] | outcome [17] | Potency [10] | Potency [11]
